Assay outcomes deposited in PubChem by several laboratories.
Only some compounds are listed: those with a hit (about 2.1% of all), similar ones and a draw of the others.
CHT PAM = allosterically activates the human high affinity choline transporter | Q9GZV3 | CHT-expressing cells, membrane potential dye, choline EC20; stronger effect = higher value; LV-AA mutant CHT in HEK293 cells | B-score at 10 µM | hit rate 0.49% among 310,000 | AID 488977;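 active = initial fluorescence not abnormally high and integrated response B-score, plate-corrected, over 3 SD above library mean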
CHT inh = inhibitors of human choline transporter CHT; Q9GZV3; CHT-expressing cells, membrane potential dye, choline response; stronger effect = lower value; B-score at 10 µM; hit rate 0.86% among 310,000;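 active = B-score over 3 SD under the library average, and starting fluorescence ratio not unusually high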;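 also: choline stimulus applied at its EC90 after an EC20 pre-addition; B-score computed on integrated fluorescence ratio after choline addition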
EP2 antag = inhibitors of human EP2 prostaglandin E2 receptor. AID 1422. inhibition, % at 25 µM. C6 glioma cells expressing human EP2, cAMP TR-FRET; cells stimulated with saturating PGE2. hit rate 0.52% among 260,000;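 active = percent inhibition above 40 after rounding to a whole number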;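 also: rat C6 glioma host cells with rolipram phosphodiesterase inhibitor present; the protocol text gives 20 µM as final concentration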
Target sequence (P43116 whole entry, looked up): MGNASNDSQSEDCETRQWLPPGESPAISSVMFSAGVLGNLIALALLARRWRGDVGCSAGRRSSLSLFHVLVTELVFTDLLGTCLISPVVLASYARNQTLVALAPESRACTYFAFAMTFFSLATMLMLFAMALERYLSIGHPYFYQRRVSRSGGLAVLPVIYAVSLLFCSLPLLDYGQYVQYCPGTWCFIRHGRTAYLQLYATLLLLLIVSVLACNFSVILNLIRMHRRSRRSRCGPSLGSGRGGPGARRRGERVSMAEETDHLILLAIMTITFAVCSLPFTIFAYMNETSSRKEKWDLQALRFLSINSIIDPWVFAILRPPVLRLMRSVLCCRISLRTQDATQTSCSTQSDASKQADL
EP2 modulator = modulators of human EP2 prostaglandin E2 receptor; P43116; EP2-expressing cells, cAMP HTRF FRET, PGE2 co-stimulation; induction, % at 25 µM; hit rate 0.83% among 260,000; AID 940;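 active = compounds whose cAMP rise, as percent of the full-agonist control response, exceeds 60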;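 also: rat C6 glioma line stably carrying human EP2 under a CMV promoter; the protocol text gives 20 µM as final concentration; 100% = response of wells given 1 µM PGE2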
CHT block conf = human CHT inhibition, confirmatory screen | shares compounds with CHT inh | CHT-expressing cells, choline membrane potential dye; LV-to-AA substituted CHT, HEK293 cells | CHT activity remaining % of control (stronger effect = lower value), % at 10 µM | hit rate 70% among 2,400 | AID 493221;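 active = choline transporter activity left, mean of duplicates at 10 µM, below buffer-only control mean minus 3 SD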;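 also: depolarization triggered by choline at its EC90 following an EC20 pre-addition; 0% = hemicholinium-3 full block and 100% = buffer-only control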
HEK293 MPD ctr = counter-screen for CHT inhibitors: effect in parental HEK293 cells. shares compounds with CHT inh. AID 493222. membrane potential ratio readout (active if shifted either direction beyond buffer ±3SD; no single direction) at 10 µM. membrane potential dye, choline response; active = decrease or increase beyond buffer ±3SD. hit rate 4% among 2,400;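 also: parental cells lack the transporter so any hit is non-specific; ratio is peak minus trough fluorescence over baseline after EC90 choline challenge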
* marks the source's active call; other numbers are inactive results; i = inactive; · = no result shown.

SMILES	CHT PAM	CHT inh	EP2 antag	EP2 modulator	CHT block conf	HEK293 MPD ctr
CC1CCC(NC(=O)c2cccc(S(=O)(=O)NCc3ccccc3)c2)CC1 (stereo unspecified)	i	-15*	·	·	36%*	i
CC(OC(=O)CCN1C(=O)c2cccc([N+](=O)[O-])c2C1=O)C(=O)Nc1cc(Cl)cc(Cl)c1 (stereo unspecified)	i	-6.6*	4	-45	60%*	i
Cc1ccnn1CCC(=O)NC1(c2ccc(F)cc2)CCCC1	·	·	7	-30	·	·
Cc1ccc(F)cc1NC(=O)c1ccc(NS(=O)(=O)c2ccc(Br)s2)cc1	i	-7.1*	2	-16	50%*	i
COC(=O)c1ccc(C(=O)N2CCCC(Nc3ccc(C(C)C)cc3)C2)nc1 (stereo unspecified)	i	-5.2*	·	·	58%*	i
COc1cccc(/C=C2\SC(=S)N(NC(=O)c3ccncc3)C2=O)c1	i	-8.7*	7	27	5.2%*	i
Cc1ccc(-c2csc(NC(=O)c3ccccc3Cl)c2C(=O)O)cc1	i	-5.9*	·	·	66%*	i
CCn1c(SCC(=O)NC(C)(C)C)nnc1-c1cccc(C)c1	·	·	7	0	·	·
CCc1c(C)sc2ncn(C3CCN(CC(N)=O)CC3)c(=O)c12	·	·	8	-14	·	·
COc1cc2c(cc1OC)C(c1ccc(-c3ccc(Cl)c(Cl)c3)o1)=NCC2	i	i	10	5	·	·
O=C(Cn1ncc2c3ccccc3n(Cc3ccccc3F)c2c1=O)NCCN1CCOCC1	i	-9.9*	·	·	28%*	i
Cc1cc(N2CCN(c3ccccc3)CC2)nc2ccccc12	i	i	·	·	·	·
CCc1nc(N2CCCC2)ncc1C(=O)NC(c1ccccc1)c1cccnc1 (stereo unspecified)	·	·	9	-162	·	·
CC(C)n1c(O)c(N=NC(=O)Cc2csc(N3CCOCC3)n2)c2ccccc21	i	-9.4*	1	9	24%*	i
N=c1c(C(=O)NC2CCCCC2)cc2c(=O)n3ccccc3nc2n1Cc1ccccc1	i	i	·	·	·	·
CN(Cc1ccccc1F)C(=O)CCCNC(=O)c1ccc(Cl)cc1	i	-5.8*	·	·	55%*	i
Brc1ccccc1C1CC(c2ccccc2)=Nc2ccccc2N1 (stereo unspecified)	i	i	6	48	·	·
COc1ccc(C2(O)C3CCCC2CN(Cc2cccc(OC)c2)C3)cc1 (stereo unspecified)	·	·	7	-98	·	·
COc1cc(-c2nnc(SC/C=C/c3ccccc3)n2N)cc(OC)c1OC	i	-5.2*	6	-21	67%*	i
CN(C)c1nc(-c2ccccc2)nnc1C(F)(F)F	i	i	10	22	·	·
CN(Cc1ccccc1)c1nc2c(c(=O)[nH]c(=O)n2C)n1CCO	·	·	12	9	·	·
Cc1nn2c(N3CCN(CCO)CC3)c3c(nc2c1-c1ccccc1)CCCC3	i	-9*	5	-33	31%*	i
O=C(OCc1cccc(Cl)c1)c1cc([N+](=O)[O-])ccc1N1CCOCC1	i	i	·	·	·	·
Cc1ccnc(SCCn2c(N3CCCCC3)nc3c2c(=O)[nH]c(=O)n3C)n1	·	·	9	14	·	·
O=C(NCc1ccccc1)C1CCCN(c2ncnc3c2nc2n3CCCCC2)C1 (stereo unspecified)	i	i	·	·	·	·
SMILES	CHT PAM	CHT inh	EP2 antag	EP2 modulator	CHT block conf	HEK293 MPD ctr
COC(=O)[C@H]1CN(C(=O)c2ccc3nc[nH]c3c2)C[C@@H]1c1ccc(F)cc1	·	·	·	2	·	·
O=C(Nc1ccccc1OC(F)F)c1cccc(S(=O)(=O)N2CCCC2)c1	i	-5.1*	·	·	56%*	i
CCc1nc2sc3c(=O)[nH]cnc3c2c2c1CSC(C)(C)C2	i	i	9	49	·	·
NC(=O)c1nsc(C(=O)N(Cc2ccc(F)cc2)C(C(=O)NC2CCCC2)c2ccco2)c1N (stereo unspecified)	i	-7.9*	·	·	i	i
CN(C(=O)c1cccnc1)c1nnc(-c2ccncc2)s1	·	·	9	9	·	·
Cc1nc(SCC(=O)Nc2ccccc2F)[nH]c(=O)c1C	·	·	7	3	·	·
Cc1ccc(-c2csc3ncnc(-n4nnc5ccccc54)c23)cc1	i	-7.5*	4	-6	63%*	i
COc1cccc(OC)c1C(=O)NC(=S)NNC(=O)[C@H]1C[C@@H]1c1ccccc1	i	i	9	9	·	·
CSc1ccc(S(=O)(=O)N2CCC(C(=O)N3CCc4ccccc4C3)CC2)cc1	i	-14*	·	·	59%*	i
Cc1cc(C)c2c(n1)nn1c(NC3CC3)cc(C)nc21	·	·	·	0	·	·
CC1CCCC(C)N1CCCNC(=O)c1nn(C)c2c1CSc1ccccc1-2 (stereo unspecified)	i	-11*	·	·	2.4%*	i
O=[N+]([O-])c1ccc(SCCc2ccccn2)cc1	i	-6.5*	6	20	53%*	i
O=C(c1ccc(F)cc1F)N1CCCc2ccccc21	i	i	·	·	·	·
Cc1c(O)ccc(/C(Cc2ccc3ccccc3n2)=N\N)c1O	i	-5.9*	5	21	56%*	i
NC1=NC2(CCCCCC2)n2c(nc3ccccc32)N1	i	-5.5*	5	-21	15%*	i
CN(C)Cc1cc(C(C)(C)C)cc(CN(C)C)c1O	·	·	18	9	·	·
CCCCn1c(SCN2C(=O)c3ccccc3C2=O)nc2cc(S(N)(=O)=O)ccc21	·	·	2	-22	·	·
C=CCn1c(SCC(=O)c2ccc(OC)cc2)nnc1-c1ccc2c(c1)OCO2	i	-15*	8	-42	i	i
Cc1ccc(C)c2[nH]c(=O)c(CN(C(=O)NCc3ccccc3)C3CCCC3)cc12	·	·	10	2	·	·
COCCn1c(N2CCC(Cc3ccccc3)CC2)nc2c1c(=O)[nH]c(=O)n2C	·	·	4	23	·	·
CCn1nnc(NC(=O)COc2cc(C)c(Cl)c(C)c2)n1	·	·	12	-72	·	·
Cc1nc2cc(NC(=O)Nc3ccccc3Cl)ccc2o1	·	·	11	-44	·	·
CCCCc1ccc(NC(=S)NCC2CCCO2)cc1 (stereo unspecified)	i	-11*	4	1	49%*	i
Cc1ccccc1C(=O)O/N=C/c1c(N2CCOCC2)n(C)c2ccccc12	i	-16*	3	-7	37%*	i
